# Rows were chosen to be rich in hits. Some 4.3% of all compounds tested hit in one or more screens of this group.
# CF NFkB block = inhibitors of PAF-induced NF-kB signaling, primary screen, cell-based, GFP fluorescence, uHTS; KKLEB NF-kB-GFP reporter, GFP fluorescence overnight; inhibition, % at 5 µM; 0.86% of 360,000 active; AID 588850, 2011;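 active = at least 50% inhibition at 5 µM, scaled per plate between neutral and stimulator controls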;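 also: PAF is a Pseudomonas aeruginosa culture filtrate used as stimulus; plate controls were PAF-stimulated DMSO wells for no effect and unstimulated DMSO wells for full effect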
# CHOP inh = inhibitors of CHOP promoter induction, primary screen, cell-based, unfolded protein response, luciferase reporter; inhibition, % at 10 µM; 3.8% of 220,000 active; CHO-K1 CHOP-promoter luciferase, tunicamycin-induced, 15-18 h; AID 2732, 2010;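 active = compounds that reduced the stress-induced luciferase reporter signal by more than about 70% of percent inhibition, limit read from the data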;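 also: 0% = tunicamycin plus vehicle and 100% = wells without tunicamycin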
# HIF-2a block = HIF-2a reporter inhibitors, primary screen, luminescence, 786-0 RCC cells. 0.72% of 360,000 active. inhibition, % at 18.8 µM. 786-0 RCC cells HIF-2a reporter, luciferase luminescence, overnight;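 active = inhibition of the luminescence signal of 40% or more relative to plate controls, in a single-dose primary screen at 18.75 µM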
# KKLEB tox = cytotoxicity in KKLEB CF airway cells, primary screen, cytotoxicity control for CF NF-kB inhibitor project, cell-based, uHTS, fluorescence assay plates; KKLEB CF airway cells viability, ATPlite luminescence, overnight; active compounds read low; cells stimulated with P. aeruginosa culture filtrate; activity change (cytotoxicity), % at 5 µM; 0.36% of 360,000 active; AID 602141, 2011;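 active = corrected activity change at or below -50% at 5 µM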
# Peg3 promoter = Peg3 promoter-driven luciferase inhibitors, primary screen, cell-based, HeLa, luciferase luminescence. HeLa PEG-Prom luciferase reporter, overnight. inhibition, % at 20 µM. 1.7% of 360,000 active. AID 588405, 2011;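 active = inhibition of at least 50% at 20 µM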
# MITF TRPM1 inh = inhibitors of MITF-dependent TRPM1 promoter reporter, primary screen, cell-based, SK-MEL-5, single point, luciferase. SK-MEL-5 TRPM1 promoter luciferase, 24 h. inhibition, % at 12.5 µM. 0.83% of 330,000 active. AID 488899, 2010;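 active = mean inhibition across replicates of 60% or more, whatever share of single replicates reaches that level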
# CF NFkB inh conf = inhibitors of PAF-induced NF-kB signaling, retest, confirmation, cell-based, GFP fluorescence, single concentration | AID 602472, 2012 | KKLEB CF airway cells, overnight | 64% of 1,300 active | shares compounds with CF NFkB block | inhibition, % at 5 µM; in the data active = inhibition above about 40%;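 also: stimulus PAF is a Pseudomonas aeruginosa filtrate and not platelet activating factor; plate controls were DMSO wells with stimulus for no effect and unstimulated DMSO wells for full effect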
# Mdm2-MdmX confirm = retested Mdm2-MdmX interaction blockers, confirmation, cell-based, luminescence, single concentration, set 2. shares compounds with HIF-2a block. SaOS-2 split-luciferase Mdm2/MdmX complementation. inhibition, % at 8 µM. 99% of 740 active;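 active = mean inhibition of the luminescence signal across two replicates at or above 26 percent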
# Target sequence (O15151 whole entry, looked up): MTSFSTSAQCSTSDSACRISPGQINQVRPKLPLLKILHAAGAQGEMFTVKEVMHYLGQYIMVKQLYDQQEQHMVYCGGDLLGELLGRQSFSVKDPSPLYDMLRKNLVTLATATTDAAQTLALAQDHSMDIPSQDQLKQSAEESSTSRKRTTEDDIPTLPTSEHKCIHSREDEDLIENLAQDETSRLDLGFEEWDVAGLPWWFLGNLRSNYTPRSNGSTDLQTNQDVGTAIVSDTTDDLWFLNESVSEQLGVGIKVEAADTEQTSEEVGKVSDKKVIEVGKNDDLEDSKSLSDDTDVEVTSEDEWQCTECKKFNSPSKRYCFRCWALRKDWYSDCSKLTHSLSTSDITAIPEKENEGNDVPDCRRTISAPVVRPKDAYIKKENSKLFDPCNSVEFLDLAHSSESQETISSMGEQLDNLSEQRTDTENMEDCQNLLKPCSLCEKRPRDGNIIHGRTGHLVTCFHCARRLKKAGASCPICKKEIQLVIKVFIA
# Target sequence (Q00987 whole entry, looked up): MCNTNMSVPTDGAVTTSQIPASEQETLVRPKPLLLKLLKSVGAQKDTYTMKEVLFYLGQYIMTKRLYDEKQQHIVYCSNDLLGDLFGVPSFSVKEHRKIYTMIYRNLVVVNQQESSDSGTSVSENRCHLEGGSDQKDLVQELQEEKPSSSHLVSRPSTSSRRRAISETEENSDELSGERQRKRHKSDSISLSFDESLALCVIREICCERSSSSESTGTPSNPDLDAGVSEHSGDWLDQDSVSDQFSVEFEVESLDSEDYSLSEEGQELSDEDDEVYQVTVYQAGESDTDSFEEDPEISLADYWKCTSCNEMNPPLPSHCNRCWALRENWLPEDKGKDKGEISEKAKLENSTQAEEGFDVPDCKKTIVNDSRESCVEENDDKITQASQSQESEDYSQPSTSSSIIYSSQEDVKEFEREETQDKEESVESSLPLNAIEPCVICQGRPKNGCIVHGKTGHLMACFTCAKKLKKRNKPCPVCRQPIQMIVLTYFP
# HIF-2a inh conf = HIF-2a reporter inhibitor retest, confirmation, luminescence, 786-0 RCC cells | inhibition, % at 18.8 µM | HIF-2a luciferase reporter luminescence, overnight | shares compounds with HIF-2a block | AID 651580, 2012 | 56% of 1,800 active;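 active = mean inhibition across four replicates of at least 40 percent at the single tested concentration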
# HIF-1a counter = HIF-1a luciferase reporter signal reduction – MiaPaCa-2 cells, single concentration, counter-screen for HIF-2a inhibitor project, confirmation. shares compounds with HIF-2a block. MiaPaCa-2 HIF-1a luciferase reporter, desferoxamine, overnight. inhibition, % at 18.8 µM. 72% of 1,800 active. AID 651589, 2012;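 active = mean inhibition of the reporter signal across four replicates at the single tested dose of 50% or more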
# Active calls of the source: *; . = not tested or not shown.
SMILES,CF NFkB block,CHOP inh,HIF-2a block,KKLEB tox,Peg3 promoter,MITF TRPM1 inh,Mdm2-MdmX confirm,HIF-2a inh conf,HIF-1a counter,others
CCC(C)[C@H](NC(=O)c1cc2cc(Cl)ccc2n1C)C(=O)N1CCC(C(=O)O)CC1 (stereo not given in full),0,.,2,-2,10,0,.,.,.,
Cc1cccc(CS(=O)(=O)c2ncc(Cl)c(C(=O)NCc3ccccc3)n2)c1,86*,.,69*,-26,97*,87*,.,69*,62*,CF NFkB inh conf=82*
C[C@@H](NC(=O)/C(C#N)=C/c1ccc(O)c(O)c1)c1ccccc1,2,7,11,1,5,-4,.,.,.,
COc1cccc2c1c(NC(=O)Nc1ccc(F)cc1F)nn2C,-20,2,-12,2,-11,8,.,.,.,
N#CC(C#N)=C1C=CC=CN1/C(=C\c1ccco1)C(=O)c1ccccc1,96*,110*,91*,-35,99*,104*,.,98*,105*,CF NFkB inh conf=68*
C=CCN1c2ccccc2[C@]23C[C@@H](C(=O)OC)N(C(=O)c4ccc(Br)cc4)C2=NC(C(=O)OC)=C(C(=O)OC)[C@H]13,71*,51,-12,-30,74*,-6,96*,.,.,CF NFkB inh conf=58*
Cc1nn(-c2ccccc2)c(Cl)c1C(=O)N1CCN(c2ncnc3c2cnn3-c2ccccc2)CC1,63*,92*,12,-17,114*,51,100*,.,.,CF NFkB inh conf=73*
O=C1OCCN1C(=O)[C@H]1[C@H](c2ccccc2)C(c2ccccc2)=NN1c1ccc(Br)cc1,12,.,-14,0,21,-2,.,.,.,
CC(C)(C)c1ccc(/C=C/C(=O)N2CCc3ccccc3C2)cc1,12,61,-43,-11,-67,-13,.,.,.,
CCOC(=O)[C@]12CCC=C1N(CCC1=CCCCC1)C(=O)[C@H](CC(=O)NCc1cccs1)C2,.,.,3,.,.,.,.,.,.,
Cc1cc2ncn(-c3ncnc4sc5c(c34)CCCC5)c2cc1C,.,32,.,.,.,.,.,.,.,
O=C(NCCC1=CCCCC1)c1coc(=O)c(Br)c1,85*,50,65*,11,81*,3,.,-10,64*,CF NFkB inh conf=93*
Cc1ccc(/C=C2/SC(=S)N(CCCC(=O)Nc3ccc(O)cc3)C2=O)cc1,-10,94*,-8,4,-62,44,101*,.,.,
CC(C)NC(=O)N[C@H]1CC[C@H](CC(=O)NCc2ccc(Oc3ccccc3)cc2)O[C@@H]1CO,.,.,7,.,.,.,.,.,.,
COC(=O)C1=C(C(=O)OC)[C@@H]2N(Cc3ccccc3)c3ccccc3[C@@]23C[C@@H](C(=O)OC)N(C(=O)c2ccc(Br)cc2)C3=N1,69*,.,2,-24,84*,-4,98*,.,.,CF NFkB inh conf=78*
O=C(Nc1ccc(N2CCCC2)c(Cl)c1)c1ccc([N+](=O)[O-])o1,70*,-29,84*,-46,110*,73*,.,50*,107*,CF NFkB inh conf=-26
COc1ccccc1N1CCN(C(=O)c2coc(=O)c(Br)c2)CC1,12,-6,4,-11,8,3,.,.,.,
Cc1cc(C(=O)CSc2nc3ccccc3c(=O)[nH]2)c(C)n1CC1CCCO1 (stereo not given),-10,44,-226,8,-292,-20,.,.,.,
CC(=O)/C=C\c1cn(-c2ncc(C(F)(F)F)cc2Cl)c2ccccc12,0,-8,61*,-5,44,19,.,11,30,
Cc1cc2oc3c(c(=O)c2cc1C)C(c1cccc(Br)c1)N(Cc1ccco1)C3=O (stereo not given),19,-5,8,-17,30,-6,.,.,.,
COc1ccc(CN(C)CCCn2cnc3c(OC)ncnc32)cc1OC,3,.,-5,-4,9,.,.,.,.,
Cc1ccc(C2C(C#N)=C(N)Oc3cc4c(cc32)OCO4)cc1 (stereo not given),8,45,25,-13,27,20,.,.,.,
CCN(CC)S(=O)(=O)c1cc(NC(=O)Cn2ncc(Cl)c(Cl)c2=O)ccc1C,89*,53,97*,-66*,101*,85*,103*,48*,104*,
CCN(CC)S(=O)(=O)c1ccc(N/N=C/c2ccc(O)cc2O)nc1,-1,83*,2,4,42,50,87*,.,.,
C=C1C(=O)OC2CC1C(O)CC(C)=CCCC(C)=CC(O)CC2C (stereo not given),81*,.,94*,-40,98*,95*,.,98*,107*,CF NFkB inh conf=97*
SMILES,CF NFkB block,CHOP inh,HIF-2a block,KKLEB tox,Peg3 promoter,MITF TRPM1 inh,Mdm2-MdmX confirm,HIF-2a inh conf,HIF-1a counter,others
CCCCN(c1ccccc1)c1ncnc(N)c1[N+](=O)[O-],76*,37,15,-15,12,-20,86*,.,.,CF NFkB inh conf=93*
Cc1nc(Nc2ccccc2)c2oc3ccc(Cl)cc3c2n1,-8,.,-130,-5,-86,-31,.,.,.,
CN(C)CCNc1ncnc2ccccc12,2,6,0,7,-6,-5,.,.,.,
Cc1nnnn1/C(=C\c1ccccc1)C(=O)OCC(=O)Nc1cccc(S(=O)(=O)N(C)C)c1,63*,.,42*,-16,106*,46,.,79*,22,CF NFkB inh conf=-51
C=C1C(=O)OC2CC1C(OC(C)=O)CC(C)=CCCC(C)=CCCC2(C)O (stereo not given),94*,.,92*,-44,99*,.,.,92*,104*,CF NFkB inh conf=32
O=C(c1ccc(S(=O)(=O)c2cccc(Cl)c2)c([N+](=O)[O-])c1)N1CCN(Cc2ccccc2)CC1,78*,65,28,-39,33,60,101*,.,.,CF NFkB inh conf=-95
COc1cc(/C=C/C(=O)c2ccc(O)cc2)ccc1OCC#N,65*,-203,51*,-17,97*,22,.,-13,100*,CF NFkB inh conf=-5
Cn1c(N)c(C(=O)COC(=O)c2ccccc2C(=O)c2ccc(Cl)c([N+](=O)[O-])c2)c(=O)n(C)c1=O,65*,.,71*,-19,96*,92*,.,32,93*,CF NFkB inh conf=34
CCc1ccccc1NC(=O)CN(C)C(=O)Cn1ncc(Cl)c(Cl)c1=O,52*,-110,98*,-2,107*,89*,.,37,106*,CF NFkB inh conf=56*
Cc1ccc([C@H]2C[C@H](n3cc(C4CC4)nn3)[C@@H](O)CN2C(=O)C2CCCCC2)cc1,-8,.,6,4,1,.,.,.,.,
CCC(=O)N1CCN(C(=O)CC)C1c1ccccc1,7,3,12,7,-14,-10,.,.,.,
